Results taken from PubChem BioAssay (NCATS).
Several values for one entry are separate records, joined by “and”; a condition that tells them apart may be missing. Identical values can stand only once. Results filed as inconclusive are left out. Activity calls are given as the source filed them. Unless noted, calls come from the whole dose curve; as a rule, active = well fitted curve in the direction sought with a large enough effect; inconclusive = small, poorly fitted or top-dose-only effect, or another doubt; inactive = no such curve, though single readings can be large; an effect the other way counts as inactive or inconclusive.

Experiments:
[1] = molecular target: Arylsulfatase A (Homo sapiens) (UniProt P15289); experiment: qHTS screen for enhancers of Arylsulfatase A (ASA1): LOPAC Validation Assay (AID 720538)
Chain of Arylsulfatase A (Homo sapiens) (P15289 whole entry, looked up): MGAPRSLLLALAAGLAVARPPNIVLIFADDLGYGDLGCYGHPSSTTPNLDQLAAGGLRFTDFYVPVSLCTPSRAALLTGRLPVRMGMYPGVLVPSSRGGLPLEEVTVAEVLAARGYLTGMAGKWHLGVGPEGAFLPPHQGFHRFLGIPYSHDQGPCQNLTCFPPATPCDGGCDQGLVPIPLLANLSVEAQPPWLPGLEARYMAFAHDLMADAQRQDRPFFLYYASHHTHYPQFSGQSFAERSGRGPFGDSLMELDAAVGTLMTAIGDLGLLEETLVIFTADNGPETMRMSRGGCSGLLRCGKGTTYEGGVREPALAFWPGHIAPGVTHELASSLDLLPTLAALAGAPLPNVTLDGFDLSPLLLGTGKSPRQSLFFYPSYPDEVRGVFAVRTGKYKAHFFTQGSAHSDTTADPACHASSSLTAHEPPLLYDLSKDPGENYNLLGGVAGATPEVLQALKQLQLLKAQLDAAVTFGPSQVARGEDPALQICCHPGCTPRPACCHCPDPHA
Method in brief: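 SV40-transformed fibroblasts from an MLD patient (ASA-I179S) were treated with compound for 48 h at 37 C. They were then lysed with 0.5 mM pNCS substrate (final) for 14 h at room temperature and stopped with NaOH; signal read by fluorescence (Ex 525/Em 598 nm), with increase denoting enhanced activity.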

[2] = qHTS for compounds that reverse cellular toxicity of Amyloid beta (A-beta) peptide in yeast: LOPAC Validation Assay (AID 720559);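 note: plate controls were DMSO for no effect and equimolar ferric chloride plus clioquinol rescue for full effect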
Method in brief: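 Yeast expressing toxic A-beta grown with pinned compounds at 30 C for 48 hr. Growth measured as absorbance at 600 nm; data normalized to DMSO and to an equimolar FeCl3/clioquinol mixture as positive control.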

[3] = qHTS for Activators of Parkin Expression: LOPAC Validation Assay (NLuc Reporter) (AID 720572;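 note: 0% = DMSO and 100% = positive control compound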)
Method in brief: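 Neuronal cells with a Parkin promoter-driven FLuc/NLuc coincidence reporter were treated 24 h at 37 C in 7-point dose response (LOPAC). NLuc luminescence read after FLuc; signals normalized to DMSO and positive control (100%).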

[4] = qHTS for Activators of Parkin Expression: LOPAC Validation Assay (FLuc Reporter) (AID 720573;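 note: 0% = DMSO and 100% = positive control compounds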)
Method in brief: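 Neuronal cell line stably expressing FLuc/NLuc coincidence reporter under the Parkin promoter, 1,500 cells/well, dosed 24 h after seeding in 7-point series for 24 h at 37 C. FLuc luminescence read; normalized to DMSO and positive control (100%).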

[5] = molecular target: T1, Hexokinase-4 (Homo sapiens) + Glucokinase regulatory protein (Homo sapiens) (UniProt P35557+Q14397); experiment: qHTS assay for inhibitors of recombinant human GCK-GKRP interaction: Diaphorase-coupled assay (AID 743205)
T1 sequence (P35557 whole entry, looked up): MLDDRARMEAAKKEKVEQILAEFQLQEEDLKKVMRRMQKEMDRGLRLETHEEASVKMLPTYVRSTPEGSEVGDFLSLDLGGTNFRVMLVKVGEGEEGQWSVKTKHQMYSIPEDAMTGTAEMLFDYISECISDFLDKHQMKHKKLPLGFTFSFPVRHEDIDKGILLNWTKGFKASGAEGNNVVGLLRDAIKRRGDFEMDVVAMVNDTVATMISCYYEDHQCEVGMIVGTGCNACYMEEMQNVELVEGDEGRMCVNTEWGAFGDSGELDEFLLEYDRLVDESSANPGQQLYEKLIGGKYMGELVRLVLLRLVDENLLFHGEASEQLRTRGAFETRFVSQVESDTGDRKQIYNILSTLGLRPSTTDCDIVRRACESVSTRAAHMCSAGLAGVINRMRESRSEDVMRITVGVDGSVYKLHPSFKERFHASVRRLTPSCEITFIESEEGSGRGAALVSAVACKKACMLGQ
T1 sequence (Q14397 whole entry, looked up): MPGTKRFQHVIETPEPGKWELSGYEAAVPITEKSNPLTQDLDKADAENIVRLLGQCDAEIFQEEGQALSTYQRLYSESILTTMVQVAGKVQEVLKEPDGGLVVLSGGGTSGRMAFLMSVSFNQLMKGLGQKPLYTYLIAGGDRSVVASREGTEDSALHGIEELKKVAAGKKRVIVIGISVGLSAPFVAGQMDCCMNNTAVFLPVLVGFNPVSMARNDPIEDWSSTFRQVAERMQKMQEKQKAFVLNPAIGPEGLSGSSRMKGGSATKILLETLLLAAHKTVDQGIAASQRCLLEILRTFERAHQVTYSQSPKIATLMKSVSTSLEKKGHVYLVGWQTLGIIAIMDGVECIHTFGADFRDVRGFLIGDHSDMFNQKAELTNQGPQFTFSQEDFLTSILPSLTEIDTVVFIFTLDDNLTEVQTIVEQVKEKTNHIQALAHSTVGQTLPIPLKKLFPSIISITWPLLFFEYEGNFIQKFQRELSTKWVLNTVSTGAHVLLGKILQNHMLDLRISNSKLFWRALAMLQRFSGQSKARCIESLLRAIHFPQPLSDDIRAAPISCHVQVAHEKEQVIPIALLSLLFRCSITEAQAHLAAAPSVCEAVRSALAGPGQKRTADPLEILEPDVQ
Method in brief: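 Compounds pre-incubated 20 min with substrate, then 10 nM GST-GCK with 10 nM FLAG-GKRP added. GCK activity coupled via G6PDH and diaphorase to resorufin (5 mM glucose, 0.4 mM ATP, 0.15 mM NADP+, pH 7.6), read kinetically over 30 minutes at Ex 525/Em 590 nm.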

[6] = molecular target: T1, Hexokinase-4 (Homo sapiens) + Glucokinase regulatory protein (Homo sapiens); experiment: qHTS assay for inhibitors of recombinant human GCK-GKRP interaction: ADP-Glo assay (AID 743206);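 note: plate controls were DMSO plus enzyme for no effect and no enzyme for full effect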
Method in brief: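 GST-GCK and FLAG-GKRP (15 nM each in the dispensed mix, with 2 uM S6P) react with 0.4 mM ATP and 5 mM glucose (final) in Hepes pH 7.6 for 60 min at room temperature. ADP is measured by ADP-Glo luminescence.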

[7] = molecular target: T1, Hexokinase-4 (Homo sapiens) + Glucokinase regulatory protein (Homo sapiens); experiment: qHTS assay for inhibitors of recombinant human GCK-GKRP interaction: HTRF assay (AID 743207);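 note: 0% = DMSO with GCK present and -100% = DMSO wells lacking GCK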
Method in brief: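 HTRF binding of 5 nM GST-GCK and 5 nM FLAG-GKRP with 2 uM S6P in pH 7.1 Hepes buffer (MgCl2, KCl, DTT, Tween 20, BSA). Anti-FLAG XL665 and anti-GST donor added, 60 min at room temperature; 665/615 nm read, normalized to with- and without-GCK controls.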

[8] = qHTS Assay for Identifying Gametocytocidal Compounds (AID 743244); note: potency is the fitted concentration of half-maximal effect;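 for max response: % is set by controls: 0 for no effect and ±100 for the full control effect; actives lower the fluorescent signal which means gametocytes are killed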; conditions: P. falciparum 3D7 stage III-V gametocytes, alamarBlue, 72 h; max response: stronger effect = lower value
Method in brief: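 3D7 gametocytes, stages III–V, 20,000/well; cpd 72 h, 37 °C/5% CO2; + alamarBlue 24 h; fluor. Ex 525/Em 598.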

[9] = qHTS for small molecule inhibitors of Yes1 kinase: Counter Assay (AID 686950);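 note: no kinase present so only ADP-Glo detection of a fixed ADP amount is tested; luminescence from ADP-Glo reporting ADP in a fixed ATP and ADP mixture; 0% = DMSO wells with ATP plus ADP and -100% = ATP-only wells without ADP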
Method in brief: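 Enzyme-free detection counter-screen: compounds preincubated 20 min in buffer, then 0.08 mM ATP plus 0.02 mM ADP added for 60 min at room temperature; ADP-Glo luminescence. Buffer 50 mM Tris pH 7.5, 10 mM MgCl2, 150 mM NaCl; normalized to ATP+ADP and ATP-only controls.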

[10] = qHTS profiling for inhibitors of Plasmodium falciparum (3D7) proliferation (AID 743322; call rule not given here;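 note: infected erythrocytes exposed to compound for 72 h before lysis; 100% = DMSO vehicle wells and 0% = 0.29 µM artemisinin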); conditions: P. falciparum 3D7 proliferation; at 28.7 µM (top of the series)
Method in brief: (§1)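 Erythrocytes infected with P. falciparum (0.3% parasitemia, 2.5% hematocrit) incubated with compounds 72 h at 37 C, 5% CO2. Lysis with saponin/Triton buffer containing SYBR Green I, overnight at room temperature in the dark; DNA fluorescence (485/535 nm) normalised to 0.29 uM artemisinin and DMSO.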

[11] = qHTS profiling for inhibitors of Plasmodium falciparum (DD2) proliferation (AID 743323; call rule not given here); conditions: lower = more inhibition; at 28.7 µM (top of the series)
Method in brief: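 P. falciparum Dd2-infected erythrocytes (0.3% parasitemia, 2.5% hematocrit) exposed 72 h at 37 C, 5% CO2. Lysis with SYBR Green, overnight at room temperature, fluorescence 485/535 nm; normalized to 0.29 uM artemisinin and DMSO.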

[12] = qHTS profiling for inhibitors of Plasmodium falciparum (HB3) proliferation (AID 743324); conditions: Plasmodium falciparum HB3 blood-stage proliferation; at 28.7 µM (top of the series);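 note: 100% = DMSO vehicle wells and 0% = artemisinin-treated control wells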
Method in brief: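 P. falciparum HB3 grown in erythrocytes (0.3% parasitemia, 2.5% hematocrit final) with compound for 72 h at 37 C, 5% CO2. Parasite DNA detected by SYBR Green after saponin/triton lysis overnight; normalized to 0.29 uM artemisinin and DMSO.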

[13] = qHTS profiling of the MIPE4 collection as inhibitors of Plasmodium falciparum (3D7) proliferation (AID 743344; call rule not given here;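 note: scaled between DMSO vehicle wells and 0.29 µM artemisinin as full inhibition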); conditions: P. falciparum 3D7 in erythrocytes, SYBR Green DNA fluorescence, 72 h; at 28.5 µM (top of the series) unless noted
Method in brief: as §1

[14] = qHTS profiling of the MIPE4 collection as inhibitors of Plasmodium falciparum (DD2) proliferation (AID 743345; call rule not given here); conditions: P. falciparum Dd2 in erythrocytes, SYBR Green DNA, 72 h; at 28.5 µM (top of the series) unless noted
Method in brief: as §1

[15] = qHTS profiling of the MIPE4 collection as inhibitors of Plasmodium falciparum (DD2) proliferation (Rep 2) (AID 743346; call rule not given here); conditions: P. falciparum Dd2 in erythrocytes, SYBR Green DNA, 72 h; at 28.5 µM (top of the series) unless noted
Method in brief: as §1

[16] = qHTS profiling of the MIPE4 collection as inhibitors of Plasmodium falciparum (HB3) proliferation (AID 743347; call rule not given here;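 note: plate controls were DMSO vehicle wells for no effect and artemisinin wells for full effect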); conditions: P. falciparum HB3 in erythrocytes, SYBR Green DNA, 72 h; at 28.5 µM (top of the series) unless noted
Method in brief: as §1

c1ccc(C2CC2)c(OCC2=NCCN2)c1
Potency [1]: inactive | outcome [2]: inactive | outcome [3]: inactive | outcome [4]: inactive | outcome [5]: inactive | outcome [6]: inactive | outcome [7]: inactive | max response [8]: -3.84% (inactive) and 23.7% (inactive)

COC1(CS(=O)c2ccccc2)CCN(CCc2c[nH]c3ccc(F)cc23)CC1 (stereo not drawn)
outcome [9]: inactive | remaining parasite growth % (stronger effect = lower value) [10]: 23.6% | activity, percent of control [11]: 44.5% | remaining proliferation (% of control), lower = more inhibition [12]: 10% | parasite growth, % of DMSO control [13]: 36.7% | parasite growth remaining, % of DMSO control (lower = more inhibition) [14]: 55.9% | parasite growth, % of control (lower = inhibition) [15]: 66.8% | growth, % of control [16]: 35.7%

NN=C(N)N
Potency [1]: inactive | outcome [2]: inactive | outcome [3]: inactive | outcome [4]: inactive | outcome [5]: inactive | outcome [6]: inactive | outcome [7]: inactive | max response [8]: 9.75% (inactive) and 23.5% (inactive)

C[C@@H]1[C@@H](C(=O)C[C@H]2O[C@@H]3O[C@]4(C)CC[C@@H]5[C@H](C)CC[C@@H]([C@H]2C)[C@@]35OO4)O[C@@H]2O[C@]3(C)CC[C@H]4[C@H](C)CC[C@@H]1[C@@]24OO3
outcome [9]: inactive | Potency [8]: 6.6 nM (active) | remaining parasite growth % (stronger effect = lower value) [10]: -0.0732% | activity, percent of control [11]: -0.0237% | remaining proliferation (% of control), lower = more inhibition [12]: 0.763% | parasite growth, % of DMSO control [13]: 20.5% | parasite growth remaining, % of DMSO control (lower = more inhibition) [14]: 7.59% | parasite growth, % of control (lower = inhibition) [15]: 8.22% | growth, % of control [16]: 29.5%

Cn1cc(C2=C(c3cn(C4CCN(Cc5ccccn5)CC4)c4ccccc34)C(=O)NC2=O)c2ccccc21
outcome [9]: inactive | remaining parasite growth % (stronger effect = lower value) [10]: 94.2% | activity, percent of control [11]: 70% | parasite growth, % of DMSO control [13]: 11.5% | parasite growth remaining, % of DMSO control (lower = more inhibition) [14]: 19.9% | parasite growth, % of control (lower = inhibition) [15]: 21.1% | growth, % of control [16]: 6.8%

COc1ccc(C(=O)c2c(C)n(CCN3CCOCC3)c3ccccc23)cc1
outcome [9]: inactive | max response [8]: 6.23% (inactive) and 9.75% (inactive) | remaining parasite growth % (stronger effect = lower value) [10]: 111% | activity, percent of control [11]: 102% | remaining proliferation (% of control), lower = more inhibition [12]: 94.6% | parasite growth, % of DMSO control [13]: 90.6% | parasite growth remaining, % of DMSO control (lower = more inhibition) [14]: 95.8% | parasite growth, % of control (lower = inhibition) [15]: 66.9% | growth, % of control [16]: 93.4%

CC(O)(CS(=O)(=O)c1ccc(F)cc1)C(=O)Nc1ccc(C#N)c(C(F)(F)F)c1 (stereo not drawn)
outcome [9]: inactive | outcome [2]: inactive | outcome [3]: inactive | outcome [4]: inactive | outcome [5]: inactive | outcome [6]: inactive | outcome [7]: inactive | max response [8]: 4.22% (inactive) and -26.1% (inactive) | remaining parasite growth % (stronger effect = lower value) [10]: 91.3% | activity, percent of control [11]: 89.3% | remaining proliferation (% of control), lower = more inhibition [12]: 70.9% | parasite growth, % of DMSO control [13]: 61.4% | parasite growth remaining, % of DMSO control (lower = more inhibition) [14]: 102% | parasite growth, % of control (lower = inhibition) [15]: 64.8% | growth, % of control [16]: 81.9%

C[C@]12CC[C@@H]3c4ccc(O)cc4C[C@@H](CCCCCCCCCS(=O)CCCC(F)(F)C(F)(F)F)[C@H]3[C@@H]1CC[C@@H]2O (stereo partly drawn)
Potency [1]: inactive

CN(C)CCN(C)CCc1ccc(Cl)c(Cl)c1
outcome [9]: inactive | remaining parasite growth % (stronger effect = lower value) [10]: 55.4% | activity, percent of control [11]: 25% | remaining proliferation (% of control), lower = more inhibition [12]: 36.8% | parasite growth, % of DMSO control [13]: 50% | parasite growth remaining, % of DMSO control (lower = more inhibition) [14]: 32% | parasite growth, % of control (lower = inhibition) [15]: 18.2% | growth, % of control [16]: 72.7%
